Assay outcomes deposited in PubChem BioAssay by National Center for Advancing Translational Sciences (NCATS).
This is a sample that favours compounds with a hit; in the whole collection about 11% have one here.
VP16 counter – counter-screen for ROR gamma inhibitors: Gal4-VP16 reporter. Drosophila S2 Gal4-VP16 UAS-luciferase, luminescence, 20 h. Potency, µM (series often up to 53.6 µM), for the others: at the top dose activity, negative = inhibition, most hits filed as inhibitors. hit rate 3.5% among 310,000;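 also: Gal4-VP16 expression switched on by copper sulfate through the metallothionein promoter; potency is read from the fitted curve at half-maximal effect; % is scaled to controls: 0 for no effect and ±100 for the full control effect; nearly all actives have a fitted effect of over 50% in size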
SW480 rerep – inducers of DNA re-replication in SW480 colon cancer cells; hit rate 1.8% among 340,000; SW480 DNA re-replication, Hoechst DNA content imaging, 48 h; Potency, µM (doses to about 46.1 µM), without a hit: top-dose re-replication activation, most hits filed as activators; AID 624297; also: potency is read from the fitted curve at half-maximal effect; % of control where 0% means no effect; nearly all actives have a fitted effect of over 55% in size
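Readout is total intensity of Hoechst-stained nuclei, excited at 405 nm and collected at 500-530 nm. Compound treatment lasted 48 hr at 37 C in 5% CO2 before staining.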
MCF10A rerep – induces DNA re-replication in MCF 10a normal breast cells; AID 624296; MCF 10A DNA re-replication, Hoechst nuclear intensity, 48 h; hit rate 2.9% among 350,000; Potency, µM (top dose mostly 46.1 µM), inactives show at the highest dose activity, positive = re-replication, usual class: activators; also: potency is read from the fitted curve at half-maximal effect; % of control where 0% means no effect; nearly all actives have a fitted effect of over 50% in size
IL-1B inflam inh – blocks inflammasome-driven IL-1 beta release. THP-1 LPS/ATP IL-1B secretion, AlphaLISA, 16 h; stronger effect = lower value. activity change, % at 57.5 µM. hit rate 4.7% among 360,000. AID 743279; in the data active = activity change below about -50%; inconclusive = mostly about -30% to -49%; also: % is scaled to controls: 0 for no effect and ±100 for the full control effect
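Secreted IL-1B measured by AlphaLISA bead assay after 16 h compound exposure of THP-1 cells; compounds (final up to 57.5 uM) added 1 h before LPS (250 ng/mL) and ATP (1.25 mM) stimulation; lower signal means less secretion.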
RORgamma inh – blocks mouse ROR gamma transcriptional activity; P51450; Drosophila S2 Gal4-RORgamma UAS-luciferase reporter, 20 h; Potency, µM (top dose mostly 53.6 µM), inactives show at the highest dose activity change, negative = inhibition, actives largely listed as inhibitors; hit rate 5.4% among 310,000; also: potency is read from the fitted curve at half-maximal effect; % is scaled to controls: 0 for no effect and ±100 for the full control effect; nearly all actives have a fitted effect of over 60% in size
Target sequence (P51450 whole entry, looked up, the tested form may be a part): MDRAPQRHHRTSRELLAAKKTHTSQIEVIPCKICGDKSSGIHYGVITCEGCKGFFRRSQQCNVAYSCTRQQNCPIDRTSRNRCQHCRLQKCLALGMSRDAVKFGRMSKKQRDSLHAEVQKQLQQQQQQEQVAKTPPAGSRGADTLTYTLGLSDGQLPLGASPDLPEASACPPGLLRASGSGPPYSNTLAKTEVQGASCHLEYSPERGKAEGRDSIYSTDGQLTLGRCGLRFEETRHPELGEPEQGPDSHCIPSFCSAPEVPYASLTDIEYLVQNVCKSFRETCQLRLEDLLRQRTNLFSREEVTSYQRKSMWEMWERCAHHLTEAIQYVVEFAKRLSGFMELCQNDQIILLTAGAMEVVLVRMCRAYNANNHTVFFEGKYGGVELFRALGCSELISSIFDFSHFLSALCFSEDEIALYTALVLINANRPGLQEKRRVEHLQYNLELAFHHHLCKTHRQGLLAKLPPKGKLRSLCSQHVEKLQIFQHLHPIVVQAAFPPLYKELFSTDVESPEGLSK
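In this cell-based reporter format, copper sulfate (700 uM final) drives Gal4–ROR gamma fusion expression from a metallothionein promoter in Drosophila Schneider cells; compounds preincubated 1 hr, reporter read after 20 hr at ambient temperature.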
Numbers without * were called inactive; ? = inconclusive; . = no result given; [ ] = remark or other dose. Unless noted, calls follow the shape of the dose curve; as a rule, active = well fitted curve in the direction sought with a large enough effect; inconclusive = small, poorly fitted or top-dose-only effect, or another doubt; inactive = no such curve, though single readings can be large; an effect the other way counts as inactive or inconclusive.

SMILES	VP16 counter	SW480 rerep	MCF10A rerep	IL-1B inflam inh	RORgamma inh
O=C(NC(=S)Nc1ccccc1Br)c1cccnc1	18µM*	-11%	6%	0	10µM*
Cc1cc(C)c2cc(C#N)c(NCCOC(=O)c3ccccc3C)nc2c1	-1%	-3%	7%	-60*	5%
CC(=O)NCCC(=O)Nc1cc(S(=O)(=O)N2CCCCC2)ccc1Oc1ccccc1	8%	1%	-9%	-1	-15%
CC1=NN(c2ccc(C)cc2)C(=O)/C1=C\c1ccc(Br)s1	-9%	.	6%	-1	0%
Cc1ccc(C(=O)NC(=S)Nc2ccc3[nH]c(=O)[nH]c3c2)cc1	-7%	4%	8%	-5	4%
CC1C(=O)N(Cc2cn(Cc3ccco3)nn2)CCS(=O)(=O)N1Cc1ccc(-c2ccc(Cl)c(Cl)c2)cc1 (centres undefined)	.	.	.	-51*	.
Cc1cc(Br)cc(Cl)c1OC(=O)c1ccncc1	-27%	-20%	-1%	18	-21%
CC(C)N(C(=O)[C@H]1C[C@H](CC(=O)NCc2ccco2)C(=O)N2CCc3c([nH]c4ccc(Cl)cc34)[C@]12C)C(C)C	.	12%	?	-2	.
CC(=O)Oc1ccccc1Cn1c(C)c(C(=O)NCc2cccc([N+](=O)[O-])c2)sc1=O	.	.	.	-24	.
COC(=O)[C@@]1(Cc2ccc(OC)cc2)[C@H]2c3cc(C(=O)N(C)C)n(Cc4nc5ccccc5[nH]4)c3C[C@H]2CN1C(=O)c1ccccc1	-19%	.	.	.	40%
Cn1c(-c2ccc(N)cc2)nc2ccccc21	-3%	-8%	1%	-4	-38%
CCOc1ccccc1C(=O)NCC(=O)N1CCC(C)CC1	.	-1%	15%	-17	.
O=C(c1ccccc1)N1N=C(c2ccccc2)CC1c1ccccc1O (centres undefined)	4µM*	?	?	-108*	4.5µM*
COc1cccc(/C=C/C(=O)OCC(=O)NC(=O)NC2CCCCC2)c1	.	-4%	0%	0	.
CCN(c1ccccc1)S(=O)(=O)c1ccc(C(=O)NCC(=O)Nc2ccc(F)c(F)c2F)cc1	.	?	?	-28	.
NC(=O)C1CCN(c2nc(-c3ccccc3C(F)(F)F)cs2)CC1	.	-1%	-5%	.	.
O=C(O)c1cccc(-c2ccc(/C=N/Nc3nn[nH]n3)o2)c1	10%	1%	-35%	3	-11%
C=C1C(=O)C23C(O)C1CCC2C12CCCC(C)(COC(C)=O)C1C(O)C3(O)OC2 (centres undefined)	.	?	0.73µM*	0	.
COC(=O)c1sccc1NC(=S)Nc1cc(OC)ccc1OC	?	-17%	1%	21	11µM*
CCn1c2ccccc2c2nnc(SCc3ccc(C(=O)OC)o3)nc21	13µM*	-7%	0%	-21	?
C[C@@H]1CN([C@@H](C)CO)C(=O)c2cc(Br)cnc2O[C@H]1CN(C)S(=O)(=O)c1cccs1	.	.	.	-2	.
COCCCNC(=S)NNC(=S)Nc1ccc(OC)cc1	-1%	?	8%	7	-1%
O=C(c1ccc(F)c(S(=O)(=O)N2CCOCC2)c1)N1CCN(c2ccc(F)cc2)CC1	.	-12%	?	1	.
Cc1ccc(-n2cccn2)c(CN2CCCC(C(=O)c3sccc3C)C2)c1 (centres undefined)	-9%	?	26%	-95*	-23%
CCOCCC(=O)Nc1ccc2c(c1)c(=O)n(C)n2Cc1cccc(C(F)(F)F)c1	.	.	.	23	.
SMILES	VP16 counter	SW480 rerep	MCF10A rerep	IL-1B inflam inh	RORgamma inh
CCOC(=O)N1CCC(NC(=S)Nc2ccc3nc(N4CCN(C)CC4)cc(C)c3c2)CC1	?	-2%	0%	-100*	-31%
O=C(Nc1ccc(N2CCN(C(=O)c3cccs3)CC2)cc1)c1ccccc1F	4%	?	?	-62*	-17%
Cc1cc(C(F)(F)F)nn1CC(=O)Nc1cccnc1	-6%	-1%[9.22 µM]	?	-2	13%
CCc1ccc(NCc2ccc(OC)c(Cn3ccnc3)c2)cc1	?	4%	-8%	0	-21%
Cc1ccc(NC(=O)Nc2nnc(-c3ccncc3)s2)cc1C	8%	3%	16µM*	-25	7%
CCN(CC)c1ccc(NC(=O)c2ccco2)c(C)c1	5%	-11%	-5%	-11	3%
O=C(NCc1ccco1)c1nc2c(nnn2Cc2ccccc2Cl)c(=O)[nH]1	7.9µM*	0%	7%	3	14µM*
O=C(O)C1CCN(C(=O)CCN2C(=O)S/C(=C\c3ccccc3)C2=O)CC1	3%	-3%	12%	10	-11%
CC1CCN(C(=O)CSc2nnc3ccc(-c4cccnc4)nn23)CC1	.	-6%	0%	-57*	.
CC(=O)c1c(COC(=O)c2ccncc2)nc2ccccc2[n+]1[O-]	?	2%	-2%	0	11µM*
CCOC(=O)C(C)(C)N(Cc1cccc(C)c1)S(=O)(=O)c1ccc(Cl)c([N+](=O)[O-])c1	?	?	5.2µM*	?	-19%
C=CCOC1COC2C(OCC=C)COC12 (centres undefined)	.	-3%	0%	-11	.
Cc1ccccc1C(=O)NNc1ccc(-c2csnn2)cc1	4%	3%	18µM*	.	10%
CCc1ccc2c(c1)[C@H]1OCC[C@H]1[C@@H](c1cccs1)N2	-2%	5.2µM*	5.8µM*	23	?
Cc1cc2c(NC(=O)Nc3ccc(C(F)(F)F)cc3)cccc2nn1	5%	-1%[9.22 µM]	?	-55*	8%
CS(=O)(=O)N1CCC2(CCCN(c3ccccn3)C2)CC1	12%	.	.	.	-18%
Cn1cnc(S(=O)(=O)NCc2ccc(Br)cc2)c1	1%	0%	-2%	-19	15%
c1ccc(-c2nc(-c3ccccn3)nc(-c3ccccn3)n2)nc1	-14%	-9%[9.22 µM]	3%	-14	-40%
CCc1nnc(N/N=C/c2ccc(O)c(OC)c2)n1N	13µM*	?	?	0	16µM*
CCc1c(C(=O)Nc2ncn(Cc3cccc(C)c3)n2)csc1C	13µM*	-1%	3%	-2	4µM*
COCCC(=O)N1CCC(Oc2ccc(C(=O)NC3CCOC(C)(C)C3)cc2)CC1 (centres undefined)	3%	-30%	-8%	13	-13%
CCC(=O)N1CCc2cc(S(=O)(=O)CCC(=O)Nc3nc(C)cs3)ccc21	-11%	?	?	-58*	0%
COc1ccc(C(=O)C(CCC(CNC(C)(C)C)C(=O)c2ccc(OC)cc2)CNC(C)(C)C)cc1 (centres undefined)	13µM*	2.9µM*	5.8µM*	-101*	?
Cc1ccccc1C(=O)NCC(=O)NNC(=S)NC(=O)c1ccccc1C	?	-697%	13%	-2	5.6µM*
Cc1ccc(Nc2nc(Cl)nc3ncn(C)c23)c(C)c1	.	?	0%	-2	.
CCOc1ccc2nc(NC(=O)C(NS(=O)(=O)c3cccs3)C(C)C)sc2c1 (centres undefined)	-19%	-8%	0%	22	-32%
O=C1C(=O)c2c(C(=O)c3ccccc3)coc2-c2ccccc21	3.5µM*	?	21µM*	?	6.3µM*
